# Source: PubChem BioAssay
# Sampled rows, rich in hits. Any-hit rate of the full collection: about 13%.
# GBA activity = Glucocerebrosidase. 1.1% of 48,000 active. purified enzyme, resorufin glucoside fluorescence (screen aimed at inhibitors), 20 min. Lysosomal acid glucosylceramidase (Homo sapiens), P04062. Potency, µM. AID 360, 2006; in the data active means potency below about 15 µM; inconclusive means mostly about 16 µM to 33 µM;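 further: potency means the concentration at half of the fitted maximal effect; the screen sought inhibitors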
#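 Normal human glucocerebrosidase (0.2 nM final) was assayed with resorufin β-D-glucopyranoside (30 uM final) in 50mM citric acid/KH2PO4, 10mM sodium taurocholate, 0.01% tween-20, pH 5.9. Compounds were titrated; fluorescence (Ex 548, Em 600) read after 20 min at RT.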
# HSD17B inh = qHTS Assay for Inhibitors of HSD17B4, hydroxysteroid (17-beta) dehydrogenase 4 | 3-hydroxyacyl-CoA dehydrogenase type-2 (Homo sapiens), Q99714 | recombinant HSD17B10, NADH fluorescence kinetic | Potency, µM (top dose mostly 57.1 µM), for the others: at the top dose activity change, negative = inhibition, hits mostly inhibitors | 7.6% of 75,000 active | AID 893, 2007;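 further: the protocol describes HADH2 (HSD17B10) and not the HSD17B4 of the title; potency means the concentration at half of the fitted maximal effect; on the % scale 0 is the no-effect control and ±100 the full control effect; nearly all actives have a fitted effect of over 70% in size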
#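 His-tagged E. coli-expressed HADH2 at 20 nM in 100 mM Tris-HCl pH 9.0 with 0.01 % Tween-20, preincubated 15 min with compound at room temperature. Reaction with 1 mM NAD+ and 90 uM beta-hydroxybutyryl coenzyme A; NADH fluorescence (360/450 nm) read kinetically over 4 min, last minus first point.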
# 4MU fluor = qHTS Assay for Spectroscopic Profiling in 4-MU Spectral Region; compound autofluorescence, 340/450 nm, 4-MU equivalents; stronger effect = higher value; max dye-equivalent concentration, M; 11% of 59,000 active; in the data active means max dye-equivalent concentration above about 10 nM; inconclusive means mostly about 1.1 nM to 9.6 nM
#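 Compounds in 100 mM Tris, pH 8.0, incubated 15 min at room temperature, then fluorescence read at 340 nm excitation/450 nm emission. Signal converted to 4-MU dye-equivalent concentration using an on-plate six-point 4-MU standard curve.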
# AID923 = qHTS Assay for Allosteric/Competitive Inhibitors of Caspase-1: Spectroscopic Profiling in AFC Spectral Region; compound fluorescence, AFC spectral region (405/520 nm); Potency, µM (titrated, usually from 57.5 µM), without a hit: at the top dose fluorescence increase, actives largely listed as activators; 1.1% of 75,000 active; further: potency means the concentration at half of the fitted maximal effect; 0% is about no effect
#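 Baseline compound fluorescence (AFC region, 405 nm ex/520 nm em) taken from the intercept of kinetic reads with 50 nM caspase-1 and 5 uM Ac-WEHD-AFC; normalized to an on-plate AFC standard curve; compounds titrated up to 57 uM.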
# HADH2 inh = qHTS Assay for Inhibitors of HADH2 (Hydroxyacyl-Coenzyme A Dehydrogenase, Type II); 3-hydroxyacyl-CoA dehydrogenase type-2 (Homo sapiens), Q99714; recombinant HADH2, NADH fluorescence, beta-hydroxybutyryl-CoA; Potency, µM (top dose mostly 57.1 µM), without a hit: at the top dose activity change, negative = inhibition, usual class: inhibitors; 3.4% of 73,000 active; further: potency means the concentration at half of the fitted maximal effect; on the % scale 0 is the no-effect control and ±100 the full control effect; nearly all actives have a fitted effect of over 60% in size
# Target sequence (Q99714 whole entry, looked up, one chain of several): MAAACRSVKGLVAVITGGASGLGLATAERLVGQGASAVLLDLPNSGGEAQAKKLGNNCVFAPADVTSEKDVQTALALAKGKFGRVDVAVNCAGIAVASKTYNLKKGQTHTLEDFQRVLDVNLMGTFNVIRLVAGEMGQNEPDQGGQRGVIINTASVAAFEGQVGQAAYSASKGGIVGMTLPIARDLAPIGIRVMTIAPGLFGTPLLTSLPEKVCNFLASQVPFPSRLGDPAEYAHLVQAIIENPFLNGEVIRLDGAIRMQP
#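 20 nM HADH2 + cpd, 15 min RT; add 1 mM NAD+/90 uM beta-hydroxybutyryl-CoA; kinetic fluorescence 360/450 nm, 4 min. Tris-HCl pH 9.0, 0.01% Tween-20.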
# A350 autofl = qHTS Assay for Spectroscopic Profiling in A350 Spectral Region | Compound autofluorescence, 340/450 nm, Alexa 350 dye-equivalents; stronger effect = higher value | max dye-equivalent concentration, M | 11% of 59,000 active | AID 590, 2007; in the data active means max dye-equivalent concentration above about 10 nM; inconclusive means mostly about 1.1 nM to 9.6 nM
# Numbers without * were called inactive; i = inactive; ? = inconclusive; nt = not tested or not shown. Unless noted, the call rests on the fitted dose curve; in most records, active means well fitted curve in the direction sought with a large enough effect; inconclusive means small, poorly fitted or top-dose-only effect, or another doubt; inactive means no such curve, though single readings can be large; an effect the other way counts as inactive or inconclusive.
SMILES,GBA activity,HSD17B inh,4MU fluor,AID923,HADH2 inh,A350 autofl
Cc1cc(OCCOCCN2CCCC2)ccc1C(C)C,nt,1.4%,nt,-0.4%,1.6%,nt
COC(=O)[C@@]1(Cc2ccc(OC)cc2)[C@H]2c3cc(C(=O)N(C)C)n(Cc4ccccc4)c3C[C@H]2CN1C(=O)c1ccccc1,nt,8.1%,nt,-1.3%,-12.0%,nt
CCc1cccc(C)c1NC(=O)CSc1nnc(-c2cc3cc(Br)ccc3o2)n1CC,>76.9,31.6µM*,i,-0.5%,?,i
Cc1cc(=O)oc(C)c1C(=O)N1CCN(C(c2ccccc2)c2ccccc2)CC1,>76.9,-1.7%,i,2.9%,6.4%,i
CNC(=O)C1CC(=O)N(c2ccc(F)c(Cl)c2)C1 (stereo not given),>76.9,-1.8%,i,-0.4%,-0.4%,i
COCc1nnc(NS(=O)(=O)c2ccccc2)s1,>76.9,-3.5%,?,-0.1%,-23.6%,?
N#CCCSc1ncnc2c1oc1ccccc12,>76.9,4.7%,3.11e-08M*,-0.2%,-1.5%,5.19e-08M*
Cc1cnc(CNc2cc(-c3ccc(C(=O)N(C)C)cc3)ncn2)cn1,nt,?,i,1.4%,?,i
O=C(COc1ccc(S(=O)(=O)NC2CCCCC2)cc1Cl)NCC1CCCO1 (stereo not given),13.6*,-0.7%,i,-2.1%,5.3%,i
COc1ccc(-c2oc3ncn4nc(COc5ccccc5)nc4c3c2-c2ccc(OC)cc2)cc1,nt,nt,1.05e-07M*,nt,nt,1.27e-07M*
COc1ccc(Cn2nnnc2C(c2cc3cccc(C)c3[nH]c2=O)N2CCOCC2)cc1 (stereo not given),>76.9,?,3.07e-08M*,-1.3%,-4.9%,2.96e-08M*
CN1C(=O)CSc2ccc(NC(=O)N3CCN(c4ccccn4)CC3)cc21,?,31.6µM*,i,0.3%,-3.6%,i
c1cc(CNc2ccc3c(c2)OCO3)ccn1,>76.9,?,2.02e-08M*,4.9%,?,2.5e-08M*
CCc1cc2cc3c(cc2nc1SCC(=O)N1CCN(C(=O)c2ccco2)CC1)OCO3,>76.9,31.6µM*,i,8.0%,-11.9%,i
O=C(c1ccc(=O)oc1)N1CCN(c2ccc(F)cc2)CC1,nt,nt,8.63e-08M*,nt,nt,9.75e-08M*
COC(=O)c1sc2ccccc2c1N,nt,25.1µM*,nt,5.2%,25.1µM*,nt
Oc1ccc(C(c2nnnn2C2CCCC2)N2CCc3ccccc3C2)cc1 (stereo not given),?,31.6µM*,i,0.3%,?,i
O=C(c1ccco1)N1CCN(C(c2ccc(Cl)cc2)c2nnnn2CC2CCCO2)CC1 (stereo not given),>76.9,6.1%,i,-1.3%,-6.1%,?
Cc1c(NC(=O)c2ccc(Cl)c(S(=O)(=O)N3CCOCC3)c2)c(=O)n(-c2ccccc2)n1C,>76.9,7.8%,i,0.4%,8.1%,i
O=C(NCc1ccc2c(c1)OCO2)c1ccncc1,>76.9,2.1%,1.1e-08M*,1.3%,?,1.43e-08M*
COc1ccc2[nH]c(C(=O)O)c(CCNC(C)=O)c2c1,>76.9,25.1µM*,i,0.9%,25.1µM*,i
CN(C)c1ccnc(-c2cccc(NS(C)(=O)=O)c2)n1,nt,5.9%,i,-4.1%,7.4%,i
CCOC(=O)C1C2C=CC3(CN(Cc4ccco4)C(=O)C13)O2 (stereo not given),>76.9,-3.7%,i,2.2%,-24.8%,i
CN1C(=O)CSc2ccc(NC(=O)Nc3ccccn3)cc21,>76.9,-3.6%,i,0.8%,0.0%,i
O=C(NCc1ccc2c(c1)OCO2)c1c(O)c2cccc3c2n(c1=O)CCC3,nt,?,1.03e-08M*,-0.4%,-0.9%,?
CCN(C(C)=O)c1nc(CSc2nnc(NC(C)C)s2)cs1,>76.9,-15.4%,i,-0.9%,?,i
